HIF activator – HIF pathway transcriptional activators, primary screen, cell-based, U2OS HRE-luciferase, luminescence; U2OS HRE-luciferase reporter; normalized: DMSO 0%, desferrioxamine 100%; 0.32% of 300,000 active; activation, % at 7.5 µM (by protocol); AID 1910, 2009;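 active = mean activation of at least 10% of the iron chelator positive control signal, with at least half of replicates also reaching 10%; inconclusive = mean and replicate majority disagree about reaching 10%; inactive = mean and most replicates under 10%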
ALR H2O2 inh – inhibitors of human ALR sulfhydryl oxidase, primary screen, biochemical, H2O2 detection, HRP-luminol luminescence, single point | 3.8% of 290,000 active | inhibition, % (no concentration beside the values) | AID 485317, 2010 | purified ALR, DTT oxidation | FAD-linked sulfhydryl oxidase ALR (Homo sapiens), P55789;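 active = mean replicate inhibition above about 79%, with every replicate also reaching it, limit read from the data; inconclusive = only one of the two criteria met; inactive = mean below limit and not every replicate reaching it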
Target sequence (P55789 whole entry, looked up): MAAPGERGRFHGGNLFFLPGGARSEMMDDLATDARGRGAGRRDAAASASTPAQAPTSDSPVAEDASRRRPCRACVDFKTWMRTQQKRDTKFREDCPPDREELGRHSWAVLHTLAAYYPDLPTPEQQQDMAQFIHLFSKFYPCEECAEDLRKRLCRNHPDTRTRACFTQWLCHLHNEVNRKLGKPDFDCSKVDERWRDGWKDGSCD
PfM18AAP inh – PfM18AAP inhibitors, malaria aminopeptidase, primary screen, biochemical, QFRET, recombinant enzyme. M18 aspartyl aminopeptidase (Plasmodium falciparum 3D7). H-Glu-NHMec fluorogenic cleavage. inhibition, % at 7.35 µM. 1.2% of 290,000 active;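 active = inhibition above the campaign mean inhibition over all tested compounds plus 3 SD, cut at about 28% in these data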;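 also: 0% = plate median of test compound wells and 100% = 2 mM ZnCl2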
Mot1-301 SUMO – yeast Mot1-301 growth rescue at high temperature, primary screen, SUMOylation pathway inhibitor project, S. cerevisiae, ATP luminescence, 38.5C | S. cerevisiae Mot1-301 growth rescue; percent above DMSO median, 100 means doubled | growth rescue, % at 18.8 µM | 1% of 320,000 active | AID 2716, 2010;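 active = every valid replicate shows activation above 250% relative to neutral control wells; inactive = the rest, any valid replicate at or below 250%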;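 also: OY570 slx delta 5 strain wells were the positive control but not used for scaling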
* hit, by the source's call; ? = inconclusive; nt = no result given. In the library only some 5.3% were active in any assay of this set; here they are far more common.

SMILES	HIF activator	ALR H2O2 inh	PfM18AAP inh	Mot1-301 SUMO
CN1C(=O)C2C(c3ccc(N(C)C)cc3)NN(Cc3ccccc3)C2C1=O (configuration not stated)	0	98*	9	-15
Cc1ccc(NC(=O)c2ccc(=O)[nH]n2)cc1S(=O)(=O)Nc1ccc(SC(F)F)cc1	nt	99*	nt	2
COC(=O)C(c1ccccc1)N(Cc1cccc(CN(C(C(=O)OC)c2ccccc2)S(C)(=O)=O)c1)S(C)(=O)=O (configuration not stated)	0	-19	3	21
CCOc1cc(/C=C2/C(=O)ON=C2C)ccc1O	0	99*	25	34
N#Cc1ccccc1NC(=S)NC(=O)c1cccs1	3	98*	-13	32
COc1ccccc1CNC(=O)c1ccc(NC(=O)CC2SC(N3CCCC3)=NC2=O)cc1 (configuration not stated)	nt	1	nt	7
Cc1ccc(NC(=O)C(=O)NCc2ccc(/C=N/NC(=O)c3c(C)nc4ccccn34)o2)cc1	1	9	2	14
c1ccc(NCc2cccnc2)cc1	nt	nt	0	292*
CCCN(C(=O)CSCc1ccc(Cl)cc1)c1c(N)n(Cc2ccccc2)c(=O)[nH]c1=O	0	nt	nt	-2
Cc1ccc(-c2nc(NC(=O)c3cc(C(C)(C)C)nn3C)sc2C)cc1Cl	nt	nt	3	-8
Cc1ccc(Cl)cc1NC(=O)C1CCCN1S(=O)(=O)c1ccc(-c2ccc(=O)[nH]n2)s1 (configuration not stated)	-1	0	2	-6
CC1=NN(C(N)=S)C(=O)C1N=Nc1ccccc1C(=O)O (configuration not stated)	-1	0	-2	-3
O=C(CCN1CCOCC1)c1ccc(Br)cc1	0	98*	-5	43
O=C(NCCc1ccc(O)cc1)c1ccc(Cl)cc1	3	79*	5	-19
O=C(CSc1ccc(-c2ccco2)nn1)c1ccccc1	0	98*	-19	-3
CCOC(=O)C(NC(=O)Nc1ccc(Cl)cn1)(Oc1ccccc1)C(F)(F)F (configuration not stated)	0	1	-5	1
COCCNC(=S)NNC(=O)c1ccc(-n2cnnn2)cc1	0	49	11	6
Cc1nc2c(-c3ccccc3)cnn2c(N)c1-c1ccccc1	-9	1	-10	314
COc1ccc(Cc2nnc(SCC(=O)Nc3ncc(C)s3)o2)cc1	0	-5	21	-17
CCN(CC)C(=O)Cn1cnc2sc(C(=O)N3CCN(Cc4ccc5c(c4)OCO5)CC3)c(C)c2c1=O	0	-11	7	-8
CCn1c(-c2cc(Cl)ccc2OC)n[nH]c1=S	0	92*	15	37
CCC/C(O)=N\S(=O)(=O)c1ccc(N=NN(C)C)cc1	-2	-5	-8	269
Cc1ccc(NC(=S)NNC(=O)c2nn(C)cc2Cl)cc1	1	91*	8	-21
Cc1cc(Nc2n[nH]c(N)c2C#N)ccc1F	0	95*	14	-1
CC1CC(C)CN(C(=O)c2ccc(-c3ccc([N+](=O)[O-])cc3)o2)C1 (configuration not stated)	2	89*	nt	147
SMILES	HIF activator	ALR H2O2 inh	PfM18AAP inh	Mot1-301 SUMO
COc1ccc(NC(=O)CCCn2nc(C)c3c(C)n(-c4ccccc4)nc3c2=O)cc1OC	0	-11	-4	-9
CCCn1cnc2cc(NCc3ccc(Br)cc3)ccc21	4	44	18	-1
O=C(N/N=C/c1sc(=O)n(-c2ccccc2)c1Cl)c1ccncc1	1	98*	6	-3
O=C(CCCOc1ccccc1)N1CCCCC1	-5	nt	-3	5
O=C(COc1ncnc2sccc12)N1CCN(C(=O)c2ccco2)CC1	0	-5	5	196
O=C(CSc1nc(O)cc(=O)[nH]1)N1c2ccccc2Sc2ccccc21	0	99*	7	219
O=C(Nc1nc(-c2ccccn2)cs1)c1cccc(-n2cnnn2)c1	20*	-40	0	5
CCOC(=O)c1c(N)sc2c(OC)c(Br)ccc12	0	99*	-29	137
Cc1ccccc1NC(=O)NNC(=O)CCc1ccccc1	0	-14	0	-2
COc1ccc(NCCNc2ccc(OC)cc2)cc1	1	?	0	15
CCOc1ccc(-c2csc(NC(=O)CSC3=NC(=O)CN3C(C)=O)n2)c2ccccc12	0	99*	-6	-1
COCCCNC(=O)CS(=O)Cc1nc(-c2ccccc2C)oc1C (configuration not stated)	0	99*	-1	0
COc1ccc(-c2csc(Nc3ncccn3)n2)cc1C	3	-1	-7	-3
CCOc1ccc(C(=O)OCC(=O)NC2CCCC2)cc1OCC	-2	6	-9	9
Cc1c(C(=O)NC2=NCCS2)oc2ccccc12	0	97*	5	10
O=C(CSc1ccccc1F)NCC1(N2CCCCC2)CCCCC1	nt	-2	nt	27
Nc1nc(/C=C/c2cccnc2)nc(-c2ccccc2O)n1	1	94*	0	24
CCNc1nc(OC)nc(N(OC)S(=O)(=O)c2ccc(C)cc2)n1	-3	82*	-7	-3
CC1CN(S(=O)(=O)c2cccc(C(=O)Nc3cc(Cl)ccc3N3CCOCC3)c2)CC(C)O1 (configuration not stated)	nt	-1	nt	18
Cn1c(-c2ccccc2Br)n[nH]c1=S	0	96*	9	14
O=C1NC(=NCc2ccccc2)S/C1=C/c1ccc(O)cc1	0	94*	7	1
CCOP(=O)(OCC)C(Nc1ccc(OC)cc1)c1ccco1 (configuration not stated)	-1	95*	-8	0
COc1cccc(C(=O)Nc2nc(-c3ccc(S(=O)(=O)N4CCOCC4)cc3)cs2)c1	0	7	-1	255*
O=C(COc1coc(CN2CCN(c3ccccc3)CC2)cc1=O)NC1CCCC1	-1	25	nt	4

Assay outcomes (PubChem BioAssay)
